Measured values as given in PubChem BioAssay (NCATS).
Inconclusive results are not listed. A call without a number means that no potency is given here. The source made the active and inactive calls. The call rests on the fitted dose curve; in most records, active means well fitted inhibition curve with a large enough effect; inconclusive means small, poorly fitted or top-dose-only effect; inactive means no such curve, though single readings can be large or run the other way. Where a SMILES comes first, the peptide text is derived from it. [ ]: non-standard residue; d: D form. ξ: configuration not given here. ξLac(3-iPr) = CC(C)CC(O)C(=O)O; NMeV = CN[CH](C(=O)O)C(C)C; βAla = NCCC(=O)O

Tests used:
[1] = test system: Zika virus NS2B-NS3 protease (unlinked complex); experiment: Primary screen GU Rhodamine qHTS for Zika virus inhibitors: Unlinked NS2B-NS3 protease assay (AID 1347159); further: nearly all actives have a fitted effect of over 60% in size; further: potency means the concentration at half of the fitted maximal effect
Outline: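 Enzyme 25 nM in Tris-HCl pH 8.0 + 0.01% Tween 20; compounds up to 114 microM, 15 min RT dark; + Rhod110 substrate 1.5 microM; read t0 and 15 min; delta fluorescence → % inhibition → 4-parameter Hill fit.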

[2] = test system: Zika virus NS2B-NS3 protease (linked construct); experiment: Primary screen NINDS Rhodamine qHTS for Zika virus inhibitors (AID 1347160); further: nearly all actives have a fitted effect of over 55% in size
Outline: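 Enzyme (25 nM, linked NS2B-NS3) was preincubated 15 min with compound in 10 mM Tris-HCl pH 8.0, 0.01% Tween 20. Rhodamine110 substrate (1.5 microM) was then added and fluorescence read at start and after 15 min.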

## Nc1nccn2c(C3CCC(C(=O)O)CC3)nc(-c3cc4cccc(Cl)c4[nH]3)c12 (stereo not given)
[1]
  Potency: 25.1 µM (active)

## CC(C)(C)C(=O)CN1C(=O)[C@H](NC(=O)Nc2cccc(C(=O)O)c2)CN(C2CCCCC2)c2ccccc21
[1]
  Potency: 10 µM (active)

## C=C1C(O)C(O)C2(CC3C(C)=CCC4C(C)(CO)CCCC34C)OC2C1O (stereo not given)
[1]
  Potency: inactive
[2]
  Potency: inactive

## CC(C)CC1OC(=O)C2CCCN2C(=O)CCNC(=O)C(Cc2ccccc2)NC(=O)C(C(C)C)N(C)C(=O)C(C(C)C)N(C)C1=O (stereo not given) (cyclo([ξLac(3-iPr)][NMeV][NMeV]F[βAla]P); configuration not given here)
[1]
  Potency: inactive
[2]
  Potency: inactive

## CC(Oc1cc(-n2cnc3ccc(CN4CCN(C)CC4)cc32)sc1C(N)=O)c1ccccc1C(F)(F)F (stereo not given)
[1]
  Potency: inactive
[2]
  Potency: inactive

## CC[C@H](CO)Nc1nc(NCc2ccc(-c3ccccn3)cc2)c2ncn(C(C)C)c2n1
[1]
  Potency: inactive
[2]
  Potency: inactive

## COC(=O)CC(O)CC(O)/C=C/c1c(C)ccc2c1C(O)CC(C)C2 (stereo not given)
[1]
  Potency: inactive
[2]
  Potency: inactive

## CCOCc1nc2c(N)nc3ccccc3c2n1CC(C)(C)O
[1]
  Potency: inactive
[2]
  Potency: inactive

## CN(C)C/C=C/C(=O)Nc1cc2c(Nc3ccc(F)c(Cl)c3)ncnc2cc1OC1CCOC1 (stereo not given)
[1]
  Potency: inactive
[2]
  Potency: inactive

## CC(C)C(=O)OC[C@H]1O[C@H](O[C@H]2O[C@H](CO)[C@@H](O)[C@H](O)[C@H]2O)[C@H](O)[C@@H](O)[C@@H]1O
[1]
  Potency: inactive
[2]
  Potency: inactive

## COc1ccc(CCO[C@@H]2CCCC[C@H]2N2CC[C@@H](O)C2)cc1OC
[1]
  Potency: inactive
[2]
  Potency: inactive

## CCOc1cc(N2CCC(O)CC2)ccc1Nc1ncc2c(n1)N(C1CCCC1)CCC(=O)N2C
[1]
  Potency: inactive
[2]
  Potency: inactive

## CCOC(=O)C(CCc1ccccc1)NC1CSC(c2cccs2)CN(CC(=O)O)C1=O (stereo not given)
[1]
  Potency: inactive
[2]
  Potency: inactive

## CCCCNc1ncc2c(-c3ccc(F)cc3)nn(CC3CCC(N)CC3)c2n1 (stereo not given)
[1]
  Potency: inactive
[2]
  Potency: inactive

## C=C[C@H]1C(O[C@@H]2O[C@H](CO)[C@@H](O)[C@H](O)[C@H]2O)OC=C2C(=O)N3CCc4c([nH]c5ccccc45)[C@H]3C[C@H]21 (stereo not given in full)
[1]
  Potency: inactive
[2]
  Potency: inactive

## C=C1CN(Cc2ccc(C(=O)Nc3ccccc3N)cc2)C(=O)c2ccccc21
[1]
  Potency: inactive
[2]
  Potency: inactive

## CC(O)/C=C/C1C(C)C(O[C@@H]2O[C@H](CO)[C@@H](O)[C@H](O)[C@H]2O)C(O)CC1(C)C (stereo not given in full)
[1]
  Potency: inactive
[2]
  Potency: inactive

## CC(=O)O[C@@H]1[C@@H](OC(=O)/C=C/c2ccccc2)[C@@H](OC(C)=O)[C@H](O[C@H]2[C@@H]3C=CO[C@@H](O[C@@H]4O[C@H](CO)[C@@H](O)[C@H](O)[C@H]4O)[C@@H]3[C@@]3(CO)O[C@@H]23)O[C@H]1C
[1]
  Potency: inactive
[2]
  Potency: inactive

## C=CC1C(OC2OC(CO)C(O)C(O)C2O)OC=C(C(=O)OC)C1CC1CC(=O)CC(CCc2ccc(O)cc2)O1 (stereo not given)
[1]
  Potency: inactive
[2]
  Potency: inactive

## COc1cc(/C=C/C(=O)O[C@H]2[C@H](O)[C@@H](CO)O[C@@]2(CO)O[C@H]2O[C@H](CO)[C@@H](O)[C@H](O)[C@H]2O)ccc1O
[1]
  Potency: inactive
[2]
  Potency: inactive

## COc1cc(-c2ncn(/C=C\C(=O)OC(C)C)n2)cc(C(F)(F)F)c1
[1]
  Potency: inactive
[2]
  Potency: inactive

## CC(=O)c1cc2c(cc1O)OC(C)(C)C=C2
[1]
  Potency: inactive
[2]
  Potency: inactive

## CCCCC1CCN(CCCC(=O)c2ccccc2C)CC1
[1]
  Potency: inactive
[2]
  Potency: inactive

## C[C@@H]1C[C@@H]([C@@H](O)C(C)(C)O)O[C@H]2C[C@@]3(C)C(=C12)C[C@H](O)[C@H]1[C@@]2(C)CCC(=O)C(C)(C)C2CC[C@@]13C (stereo not given in full)
[1]
  Potency: inactive
[2]
  Potency: inactive

## c1cn2cc(-c3ccc4cn[nH]c4c3)nc(Nc3ccc(N4CCOCC4)cc3)c2n1
[1]
  Potency: inactive
[2]
  Potency: inactive

## Cc1cccc(C)c1OCc1cc(C(=O)N2CCC(c3ccncc3)CC2)no1
[1]
  Potency: inactive
[2]
  Potency: inactive

## C=C(CCC1=C(C)[C@H]2[C@H](CC3[C@@H]4CC=C5C[C@@H](O)C[C@@H](O)[C@]5(C)C4[C@H](O)C[C@@]32C)O1)CO[C@@H]1O[C@H](CO)[C@@H](O)[C@H](O)[C@H]1O (stereo not given in full)
[1]
  Potency: inactive
[2]
  Potency: inactive

## COC1/C=C/C(C)(O)C(SCC(N)C(=O)O)CC(=O)OC(C)C(C)CC/C=C/1C (stereo not given)
[1]
  Potency: inactive
[2]
  Potency: inactive

## NC1CCCCN(c2c(F)cc3c(=O)c(C(=O)O)cn(C4CC4)c3c2Cl)C1 (stereo not given)
[1]
  Potency: inactive
[2]
  Potency: inactive

## CC(=O)OC[C@@]12C(=O)C[C@@H](C)[C@]3(C[C@@H](c4ccoc4)O[C@H]3OC(C)=O)[C@H]1CCC[C@]21CO1
[1]
  Potency: inactive
[2]
  Potency: inactive

## C=C1CC[C@@H]2[C@@](C)(CO[C@@H]3O[C@H](CO)C(O)[C@H](O)C3O)[C@H](O)CC[C@@]2(C)[C@@H]1CC/C(C)=C/CO (stereo not given in full)
[1]
  Potency: inactive
[2]
  Potency: inactive

## N#Cc1ccc2[nH]cc(CCCCN3CCN(c4ccc5oc(C(N)=O)cc5c4)CC3)c2c1
[1]
  Potency: inactive
[2]
  Potency: inactive

## O=C(CC(c1ccccc1)c1ccccc1)N1CCN(C(c2ccccc2)c2ccccc2)CC1
[1]
  Potency: inactive
[2]
  Potency: inactive

## C/C=C(\C)C(=O)O[C@@H]1CC2[C@@H](CC=C3C[C@@H](O[C@H]4C[C@H](OC)[C@H](O[C@H]5C[C@H](OC)[C@H](O[C@@H]6O[C@H](C)[C@@H](O[C@H]7C[C@H](OC)[C@H](O[C@@H]8O[C@H](CO)[C@@H](O)[C@H](O)[C@H]8O)[C@@H](C)O7)[C@H](OC)[C@H]6O)[C@@H](C)O5)[C@@H](C)O4)CC[C@@]32C)[C@@]2(O)CC[C@H](C(C)=O)[C@@]12C (stereo not given in full)
[1]
  activity change, negative = inhibition: 8.5% [at 19.1 µM] (inactive)
[2]
  activity change, negative = inhibition: 18.6% [at 10.7 µM] (inactive)

## COc1cc2ncnc(N3CCC(Oc4cnc5ccccc5n4)C3)c2cc1OC (stereo not given)
[1]
  Potency: inactive
[2]
  Potency: inactive

## C#CCN(Cc1cc2c(=O)n(C)c(CN3CCN(C)CC3)nc2cc1Cl)c1ccc(C(=O)NCc2cccnc2)cc1
[1]
  Potency: inactive
[2]
  Potency: inactive

## CC1(C)CC[C@]2(C(=O)O[C@@H]3O[C@H](CO)[C@@H](O)[C@H](O)[C@H]3O)CC[C@]3(C)C(=CCC4[C@@]5(C)CC[C@H](O[C@@H]6O[C@H](C(=O)O)[C@@H](O)[C@H](O)[C@H]6O)[C@@](C)(CO)C5CC[C@]43C)C2C1 (stereo not given in full)
[1]
  Potency: inactive
[2]
  Potency: inactive

## CCc1cnn2c(NCc3ccc[n+]([O-])c3)cc(N3CCCCC3CCO)nc12 (stereo not given)
[1]
  Potency: inactive
[2]
  Potency: inactive

## C=C1C(=O)O[C@@H]2C/C(C)=C\C(=O)/C=C(\C)[C@@H](OC(=O)/C(C)=C\C)[C@H](O)[C@@H]12
[1]
  Potency: inactive
[2]
  Potency: inactive

## CC(=O)N1CCc2ccc(O)c(OC3OC(COC4OCC(O)(CO)C4O)C(O)C(O)C3O)c2C1Cc1ccc(O)cc1 (stereo not given)
[1]
  Potency: inactive
[2]
  Potency: inactive

## C[C@]1(CO)CCC[C@]2(C)C3=C(CCC12)COC3 (stereo not given in full)
[1]
  Potency: inactive
[2]
  Potency: inactive

## Cc1ccc(Cc2c(C)nc3nc(SCC(=O)NCCN4CCNCC4)nn3c2C)cc1
[1]
  Potency: inactive
[2]
  Potency: inactive

## C/C=C/C(O)C1OC(=O)CC1Nc1ccc(C(=O)O)cc1 (stereo not given)
[1]
  Potency: inactive
[2]
  Potency: inactive

## Cc1oc2ccccc2c1CNC(=O)NCc1cccs1
[1]
  Potency: inactive
[2]
  Potency: inactive

## Nc1nc2c(c(N3CCNCC3)n1)CCC1=C2[C@@H]2CCCC[C@@H]2O1
[1]
  Potency: inactive
[2]
  Potency: inactive

## COc1cc(O)cc(C)c1C(=O)OC1C(CO)OC(OC2C(O)C(O)C(O)C(O)C2O)C(O)C1O (stereo not given)
[1]
  Potency: inactive
[2]
  Potency: inactive

## COC(=O)C1=CO[C@@H](O[C@@H]2O[C@H](CO)[C@@H](O)[C@H](O)[C@H]2O)[C@H]2[C@@H]1C=C[C@@]21C=C([C@H](C)O)C(=O)O1
[1]
  Potency: inactive
[2]
  Potency: inactive

## COc1cc(/C=C/CO)cc(OC)c1O[C@@H]1O[C@H](CO[C@@H]2O[C@H](CO)[C@@H](O)[C@H](O)[C@H]2O)[C@@H](O)[C@H](O)[C@H]1O
[1]
  Potency: inactive
[2]
  Potency: inactive

## COc1c2cc(c(O)c1OC)-c1cc(ccc1O)CCC(O)CCCC2 (stereo not given)
[1]
  Potency: inactive
[2]
  Potency: inactive

## C=C[C@]1(C)C[C@H](O)[C@@H]2[C@H](OC(=O)[C@@H]2C)C1/C(C)=C/O[C@@H]1O[C@H](CO)[C@@H](O)[C@H](O)[C@H]1O (stereo not given in full)
[1]
  Potency: inactive
[2]
  Potency: inactive

## C=C1C[C@]23C[C@H]1[C@@H](O)C[C@H]2[C@@]12C=C[C@H](O)[C@@](C)(C(=O)O1)[C@H]2[C@@H]3C(=O)O
[1]
  Potency: inactive
[2]
  Potency: inactive
